The source of these data is PubChem BioAssay AID504333 (National Center for Advancing Translational Sciences (NCATS), 2011).

About 16,000 (4.4%) of roughly 360,000 compounds were called active. Roughly 9% stayed inconclusive and do not appear here. The list comes from a sample in which actives are over-represented; it also holds similar structures and randomly drawn compounds. Unmarked numbers belong to inactive results. The call rests on the fitted dose curve; in most records, active means well fitted inhibition curve with a large enough effect; inconclusive means small, poorly fitted or top-dose-only effect; inactive means no such curve, though single readings can be large or run the other way.
On the % scale 0 is the no-effect control and ±100 the full control effect; potency means the concentration at half of the fitted maximal effect.

Bromodomain adjacent to zinc finger domain protein 2B (Homo sapiens), sequence (Q9UIF8 whole entry, looked up, the tested form may be a part): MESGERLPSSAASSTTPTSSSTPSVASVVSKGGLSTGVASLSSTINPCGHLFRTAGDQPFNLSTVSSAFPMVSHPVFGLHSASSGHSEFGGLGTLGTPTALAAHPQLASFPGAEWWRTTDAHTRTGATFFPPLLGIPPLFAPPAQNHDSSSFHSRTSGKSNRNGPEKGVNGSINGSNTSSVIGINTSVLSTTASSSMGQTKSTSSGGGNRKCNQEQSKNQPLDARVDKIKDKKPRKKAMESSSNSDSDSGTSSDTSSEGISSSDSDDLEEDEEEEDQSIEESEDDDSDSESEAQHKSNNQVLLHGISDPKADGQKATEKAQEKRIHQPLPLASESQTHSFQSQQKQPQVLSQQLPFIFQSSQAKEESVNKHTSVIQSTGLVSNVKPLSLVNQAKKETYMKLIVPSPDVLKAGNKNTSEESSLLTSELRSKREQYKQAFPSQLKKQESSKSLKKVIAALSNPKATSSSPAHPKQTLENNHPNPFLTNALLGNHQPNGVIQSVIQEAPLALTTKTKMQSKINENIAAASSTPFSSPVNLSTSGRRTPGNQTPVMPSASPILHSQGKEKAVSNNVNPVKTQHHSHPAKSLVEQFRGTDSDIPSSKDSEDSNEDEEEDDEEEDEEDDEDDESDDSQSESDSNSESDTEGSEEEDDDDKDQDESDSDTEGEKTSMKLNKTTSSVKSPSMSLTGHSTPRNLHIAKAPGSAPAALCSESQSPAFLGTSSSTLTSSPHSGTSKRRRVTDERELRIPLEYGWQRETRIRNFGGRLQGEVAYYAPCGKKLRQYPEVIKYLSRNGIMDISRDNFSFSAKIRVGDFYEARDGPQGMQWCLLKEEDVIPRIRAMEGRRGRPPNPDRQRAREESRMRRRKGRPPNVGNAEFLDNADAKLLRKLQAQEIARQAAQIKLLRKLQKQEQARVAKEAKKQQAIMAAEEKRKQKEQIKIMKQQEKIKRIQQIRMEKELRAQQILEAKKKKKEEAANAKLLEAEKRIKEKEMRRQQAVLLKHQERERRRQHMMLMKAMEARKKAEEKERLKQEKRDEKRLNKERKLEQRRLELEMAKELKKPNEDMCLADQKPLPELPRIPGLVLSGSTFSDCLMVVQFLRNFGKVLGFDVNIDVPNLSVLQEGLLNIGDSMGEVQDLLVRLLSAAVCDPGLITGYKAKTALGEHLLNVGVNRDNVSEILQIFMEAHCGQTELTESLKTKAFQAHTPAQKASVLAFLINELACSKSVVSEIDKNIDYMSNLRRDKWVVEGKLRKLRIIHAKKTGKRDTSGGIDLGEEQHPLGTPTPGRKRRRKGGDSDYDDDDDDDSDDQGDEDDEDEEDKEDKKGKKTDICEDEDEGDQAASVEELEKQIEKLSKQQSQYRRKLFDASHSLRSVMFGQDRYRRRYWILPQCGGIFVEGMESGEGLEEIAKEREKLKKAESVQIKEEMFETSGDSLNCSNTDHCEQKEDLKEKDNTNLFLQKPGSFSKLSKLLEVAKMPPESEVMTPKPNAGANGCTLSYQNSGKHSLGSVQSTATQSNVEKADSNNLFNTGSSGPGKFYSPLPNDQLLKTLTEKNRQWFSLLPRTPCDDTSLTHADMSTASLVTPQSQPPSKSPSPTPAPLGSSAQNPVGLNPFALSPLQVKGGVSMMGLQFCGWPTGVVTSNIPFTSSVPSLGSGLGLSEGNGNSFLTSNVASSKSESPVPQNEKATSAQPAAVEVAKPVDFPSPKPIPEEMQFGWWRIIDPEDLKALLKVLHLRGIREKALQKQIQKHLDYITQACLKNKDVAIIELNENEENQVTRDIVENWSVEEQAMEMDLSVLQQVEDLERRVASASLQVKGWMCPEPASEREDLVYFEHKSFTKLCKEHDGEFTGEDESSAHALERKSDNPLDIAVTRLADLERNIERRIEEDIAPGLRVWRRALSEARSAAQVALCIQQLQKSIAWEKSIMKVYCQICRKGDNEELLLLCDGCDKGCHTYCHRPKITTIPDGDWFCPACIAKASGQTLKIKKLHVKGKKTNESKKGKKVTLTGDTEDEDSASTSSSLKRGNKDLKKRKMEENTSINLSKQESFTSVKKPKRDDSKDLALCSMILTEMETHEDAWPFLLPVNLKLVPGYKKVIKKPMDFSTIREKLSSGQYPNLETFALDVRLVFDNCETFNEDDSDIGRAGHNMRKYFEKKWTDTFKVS

This assay has as its target Bromodomain adjacent to zinc finger domain protein 2B (Homo sapiens) (UniProt Q9UIF8). Kind of assay: qHTS Assay for Inhibitors of BAZ2B. Further: nearly all actives have a fitted effect of over 60% in size. As to conditions: AlphaScreen BAZ2B-H3K14Ac peptide displacement; series mostly up to 114 µM; activity change, negative = inhibition: at the top concentration. The procedure, abridged:
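Compounds, titrated to a top concentration of 110 uM, were incubated 30 min at room temperature with preformed BAZ2B/acetyl-K14 H3 peptide complex (50 nM each). Proximity signal was measured by AlphaScreen after 20 min with beads.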
On the technique in general: Quantitative high-throughput screening tests each substance at several concentrations.
For `CC(C)Sc1oc(-c2cccs2)nc1S(=O)(=O)c1ccc(Cl)cc1`, the “activity change, negative = inhibition” value was -4.8%.
Still for that read-out and setting: the same measure for `Cc1nc(SCCOc2ccc(Cl)cc2)[nH]c(=O)c1Cc1ccccc1`: 0.0225%.
Regarding `Cc1ccc(-c2c[n+](CC(=O)Nc3ccccc3)c3n2CCC3)cc1`, the “activity change, negative = inhibition” value was -4.1%.
For `CCOC(=O)Cn1c(=O)n(C2CCCCC2)c2nc(-c3cccc(OC)c3)nc(C(N)=O)c21`, the “activity change, negative = inhibition” value is -2.28%.
Consider `Cc1ccc2c(Cl)c(C(=O)Nc3nn[nH]n3)sc2c1`, for which the Potency was 50.1 µM (active).
Regarding `COc1ccc(-n2c(SC)nc3sc4c(c3c2=O)CCN(C(C)=O)C4)cc1`, the “activity change, negative = inhibition” value is 4.86%.
`O=c1c2c3c(sc2n(CCN2CCCC2)c(=O)n1Cc1ccccc1)CCCCC3`: the Potency was 89.1 µM (active).
`O=C(CCC1CCCN(Cc2ccc(O)c(Cl)c2)C1)NCc1ccccc1F` (stereo unspecified): the “activity change, negative = inhibition” value is -15%.
Consider `CN(C)CCOc1cccc(Br)c1`, for which the Potency was 44.7 µM (active).
Consider `O=C(NC1CCCC1)C(=O)c1c[nH]c2ccccc12`, for which the “activity change, negative = inhibition” value was -21.7%.
`O=C(COC(=O)c1ccc(F)cc1F)Nc1ncccn1`: the Potency was 50.1 µM (active).
With `COc1ccc2nc(SCc3ccccc3)nc(C)c2c1`, the “activity change, negative = inhibition” value was 199%.
Regarding `C=CCn1c2ccccc2c2nnc(SCc3[nH]c(=O)[nH]c3C(=O)CCCCC(=O)OCC)nc21`, the Potency was 79.4 µM (active).
For `O=C(N/N=C/c1c[nH]c2ccccc12)c1cc2ccccc2o1`, the “activity change, negative = inhibition” value was -23.5%.
Same read-out and setting: for `Cc1ccc(OCC(=O)Nc2ccc(Cl)c(-c3nc4ccccc4[nH]3)c2)cc1C` the value was -24.8%.
Turning to `O=C(Nc1cc(Cl)cc(Cl)c1)c1ccc2c(c1)N(Cc1cccc(Cl)c1)C(=O)c1ccccc1S2=O` (stereo unspecified), the “activity change, negative = inhibition” value is 3.3%.
Still for that read-out and setting: for `CCc1nc(SCC(=O)NNC(=O)c2ccc(C)cc2)c2ccccc2n1` the value was -0.0282%.
With `Cc1ccc(C2=N/C(=C\c3ccc(OS(=O)(=O)c4ccc(C)cc4)cc3)C(=O)O2)cc1`, the “activity change, negative = inhibition” value is -4%.
Turning to `CC1CCCC(C)N1C(=O)CN1CCN(c2nc(-c3ccc(F)cc3)cs2)CC1` (stereo unspecified), the Potency was 70.8 µM (active).
Turning to `COc1ccccc1N1CCN(S(=O)(=O)CCNC(=O)COc2ccc(F)cc2)CC1`, the “activity change, negative = inhibition” value was -15.1%.
On to `CC(C)CCN(C(=O)Nc1ccc(Cl)c(Cl)c1)C(C)c1cccs1` (stereo unspecified), for which the “activity change, negative = inhibition” value is 72%.
The same measure, in the same setting: the same measure for `COc1ccccc1-c1cc(C(F)(F)F)nc(S(=O)(=O)CCCC(=O)Nc2cc(C)ccc2O)n1`: -3.61%; for `O=C(CSc1nnc(-c2ccccc2F)o1)Nc1cccc(C(F)(F)F)c1`: -13%.
Consider `CCOc1ccc(CNC(=O)c2ccc3nc(CC)c(CC)nc3c2)cc1OC`, for which the “activity change, negative = inhibition” value was -2.35%.
As to `O=Cc1c(Nc2ccccc2Cl)nc2ccccn2c1=O`, the Potency was 50.1 µM (active).
Take `O=C(Cn1ncc2c3ccccc3n(Cc3ccccc3)c2c1=O)NC1CCCCCC1`: the “activity change, negative = inhibition” value was -0.79%.
As for `CCN(CC)CCN(C(=O)c1ccc(S(=O)(=O)N2CCOCC2)cc1)c1nc2cc3c(cc2s1)OCCO3`, the “activity change, negative = inhibition” value was -27.1%.
Still for that read-out and setting: the same measure for `COc1ccc(/C=C(\C#N)c2c[nH]c3ccccc23)cc1`: 3.05%.
`COc1ccccc1NC(=O)CN(c1ccccc1OC)S(=O)(=O)c1ccccc1`: the “activity change, negative = inhibition” value is -1.7%.
Still for that read-out and setting: for `CC(C)c1ccc(NC(=O)c2cc(S(=O)(=O)N3CCc4ccccc4C3)ccc2F)cc1` the value was 6.06%.
In the case of `CCN1C(=O)/C(=C2\SC(N3CCCCC3)=NC2=O)c2ccccc21`, the Potency was 39.8 µM (active).
Turning to `COc1ccc(CCNC(=O)c2ccc(-n3c(C)cc4c3CCCC4)cc2)cc1OC`, the “activity change, negative = inhibition” value is -8.94%.
Consider `CNC(=O)C(=O)N/N=C/c1ccccn1`, for which the Potency is 39.8 µM (active).
In the case of `COc1cc(Nc2nc(-c3ccc(OC)c(OC)c3)nc3ccccc23)cc(OC)c1`, the “activity change, negative = inhibition” value was -14.7%.
The same measure, in the same setting: for `COc1ccc(OC)c(-c2csc(NC(=O)COC(=O)C3CC3)n2)c1` the value was -31.5%.
Take `CCOc1ccc(OCC)c(NC(=O)c2c(C)nn(-c3ccccc3)c2-n2cccc2)c1`: the “activity change, negative = inhibition” value is -14.5%.
Still for that read-out and setting: for `S=C(NCCc1ccccc1)NCc1ccccc1Cl` the value was 3.82%.
In the case of `O=C(c1cc(C(=O)N2CCN(c3ccc(F)cc3)CC2)cc([N+](=O)[O-])c1)N1CCN(c2ccc(F)cc2)CC1`, the “activity change, negative = inhibition” value is -32.9%.
Turning to `CCOC(=O)c1ccc(NC(=O)C2CC(=O)NC(=Nc3ccc(C)c(C)c3)S2)cc1` (stereo unspecified), the “activity change, negative = inhibition” value was -0.662%.
On the same count and under the same terms, the same measure for `COc1cc(CN2CCCN(C)CC2)c([N+](=O)[O-])cc1OC`: -9.5%.
On the same count and under the same terms, for `CCOc1ccc(NC(=O)C(CC(C)C)N2Cc3ccccc3C2=O)cc1` (stereo unspecified) the value was 1.11%.
Still for that read-out and setting: for `CSc1ncc(C(=O)NCc2ccccc2Cl)c(C(F)(F)F)n1` the value was 12.8%; for `COc1ccccc1OCCOc1ccc(/C=C2\C(=N)N3N=C(C)SC3=NC2=O)cc1`, -25.9%.
On to `CCCCN1C(=O)c2[nH]nc(-c3ccccc3O)c2C1c1cccc(OCc2ccccc2)c1` (stereo unspecified), for which the “activity change, negative = inhibition” value was -26.7%.
The same measure, in the same setting: the same measure for `CC1=C(C(=O)OCc2ccc(C)cc2)C(c2c(Cl)cccc2Cl)CC(=O)N1` (stereo unspecified): -0.666%.
On the same count and under the same terms, for `Cc1cccc(N2CCN(C(=O)CCn3c(=O)c4cccn4c4cccnc43)CC2C)c1` (stereo unspecified) the value was -36.6%.
The same measure, in the same setting: for `O=C(CSc1oc(-c2ccccc2)nc1S(=O)(=O)c1ccc(Br)cc1)NC1CCCCC1` the value was 5.24%.
For `Cc1cc(C(=O)N/N=C/c2cc([N+](=O)[O-])cc(C)c2O)n[nH]1`, the Potency is 25.1 µM (active).
In the case of `COC(=O)c1sccc1S(=O)(=O)N(CC(=O)Nc1ccc(C)c(F)c1)c1ccc(C)c(C)c1`, the “activity change, negative = inhibition” value is -8.1%.
Still for that read-out and setting: the same measure for `CCOC(=O)c1c(C)[nH]c(C)c1S(=O)(=O)N1CCCC(C(=O)NCc2ccccc2Cl)C1` (stereo unspecified): -21.1%; for `COC(=O)CCCC1=CC2=CC(=O)C(C)(OC(=O)c3cccs3)C(=O)C2=CN1CC1CC1` (stereo unspecified): -30.3%.
